PP1 inh: PP1-alpha (human) inhibition in PP5 counter-screen; purified PP1alpha, OMFP fluorescence; inhibition, % at 6.7 µM; 0.9% of 320,000 active; AID 2235;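 active means inhibition above the mean inhibition of all tested compounds plus 3 SD, computed separately for each screening campaign, cut at about 15% in these data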
PP5 primary: blocks human protein phosphatase 5 activity | P53041 | purified PP5c, OMFP substrate fluorescence | inhibition, % at 6.7 µM | 0.18% of 320,000 active | AID 1987;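 active means inhibition above the campaign's mean inhibition across all tested compounds plus 3 SD, cut at about 9.5% in these data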;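 further: 0% = DMSO only and 100% = 100 µM cantharidin control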
Target sequence (P53041 whole entry, looked up): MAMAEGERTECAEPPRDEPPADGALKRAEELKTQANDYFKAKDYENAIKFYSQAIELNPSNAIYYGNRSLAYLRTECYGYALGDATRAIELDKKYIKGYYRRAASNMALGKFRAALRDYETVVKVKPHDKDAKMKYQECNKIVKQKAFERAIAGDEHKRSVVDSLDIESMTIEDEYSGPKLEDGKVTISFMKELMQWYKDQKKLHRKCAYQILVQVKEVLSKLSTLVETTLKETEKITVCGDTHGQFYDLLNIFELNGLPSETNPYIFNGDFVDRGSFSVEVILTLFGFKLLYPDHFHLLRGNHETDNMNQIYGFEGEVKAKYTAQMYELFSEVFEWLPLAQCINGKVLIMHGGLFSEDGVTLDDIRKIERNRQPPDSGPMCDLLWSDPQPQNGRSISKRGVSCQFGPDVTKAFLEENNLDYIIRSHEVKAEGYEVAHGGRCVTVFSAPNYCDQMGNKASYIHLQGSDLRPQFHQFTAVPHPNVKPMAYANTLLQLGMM
SKKanGAS inh: inhibitors of SKKanGAS S. pyogenes growth in kanamycin (SK-promoter or general growth effect); BacTiter-Glo, 6 h; inhibition, % at 7.5 µM; 1.3% of 300,000 active;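 active means mean replicate score, as percent of positive control median, at least 50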;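 further: strain carries kanamycin resistance gene driven by streptokinase promoter and grows in 40 µg/ml kanamycin; loss of luminescence reflects streptokinase promoter inhibition or plain growth inhibition; 0% = median of DMSO wells and 100% = positive control at its reference dose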
Beta apoptosis: beta cell apoptosis inhibition | INS-1E cytokine-induced death, ATP luminescence, 48 h; percent of positive-control rescue, neutral wells zero | protection from apoptosis, % (test concentration not listed) | 0.8% of 300,000 active | AID 435005;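 active means Every replicate reaches about 75%, or at least half do and their mean reaches it too, limit read from the data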;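 further: 0% = cytokine-treated negative control wells and 100% = positive control rescue; higher means more ATP so stronger rescue from cytokine killing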
CSC inhib: cancer stem cell inhibition; cancer stem cell-like cells viability, luminescence; inhibition, % at 7.5 µM; 1.1% of 300,000 active; in the data active means inhibition above about 75%; tested in HMLE shEcad cells
* marks the source's active call; other numbers are inactive results; . = not tested or not shown. An excerpt weighted towards active compounds, which were near 3.1% of everything screened.

SMILES	PP1 inh	PP5 primary	SKKanGAS inh	Beta apoptosis	CSC inhib
C[C@H](CO)N1C[C@H](C)[C@@H](CN(C)C(=O)Nc2ccc3c(c2)OCO3)Oc2ccc(NS(=O)(=O)c3cn(C)cn3)cc2C1=O	.	.	.	-1	-23
CSc1nsc(SCC(=O)Nc2ccccc2C(=O)O)n1	1	0	12	-7	.
Cc1cccc(Nc2nc(N)c([N+](=O)[O-])c(NCc3ccco3)n2)c1	6	5	4	8	56
COc1ccc(C(=O)NCC(=O)NCc2ccncc2)cc1	.	.	.	-5	-6
CCCCc1ccc(-c2csc(/C(C#N)=C\c3ccc(C)o3)n2)cc1	0	0	-6	4	13
O=C(/C=C/c1ccc([N+](=O)[O-])cc1)/C=C/c1ccco1	12	0	7	2	76*
O=C(O)CC(CC(=O)Nc1ccc(-n2ccc(C(F)(F)F)n2)cc1)c1ccccc1 (stereo not given)	-1	0	19	-11	-8
CC1=C(C(=O)Nc2ccccc2)C(c2ccco2)C(C#N)=C(SCC(=O)OC(C)C)N1 (stereo not given)	-1	3	-8	-3	-5
N#Cc1c(NC(=O)Cn2c(=O)oc3ccccc32)oc(-c2ccccc2)c1-c1ccccc1	15	0	32	3	86*
Fc1ccccc1-c1nc(NCCCN2CCOCC2)c2ccccc2n1	1	1	-6	-1	2
CC(NC(=O)c1cc(COc2ccc3ncccc3c2)on1)c1ccc(F)cc1 (stereo not given)	14	2	2	105*	56
CCCC(=O)NC(c1ccc(OC)c(OC)c1)c1cc(Cl)c2cccnc2c1O (stereo not given)	1	5	23	91*	-10
CCOC(=O)N1CCN(C(=O)c2ccc3c(c2)N(C)C(=O)/C(=C\c2ccc(OCC)c(OC)c2)S3)CC1	-8	-2	108*	.	37
Cc1ccc(-c2nc3c(Cl)cc(Cl)cc3c(=O)n2O)cc1	17*	1	90*	5	32
Cc1ccccc1N=C1SC(CC(=O)Nc2ccc3ccccc3c2)C(=O)N1Cc1ccccn1 (stereo not given)	7	6	34	3	78*
O=C(O)c1ccccc1-c1ccccc1C(=O)Nc1ccc(F)cc1	2	1	4	0	-18
COc1ccc(CN(C)C(=O)CCCNC(=O)c2ccc(Cl)cc2)cc1	2	1	-12	-5	-6
C[C@H](NC(N)=O)C(=O)Nc1ccc(N2CCOCC2)c(S(=O)(=O)Nc2ccc(Cl)cc2)c1	-3	2	.	.	.
Cn1c2ccccc2c(=O)c2cc(C#CC3(O)CCCCC3)ccc21	4	2	22	9	-1
Cc1nn(-c2cc(N3CCCC3)ccc2[N+](=O)[O-])c(=O)c2ccccc12	2	2	16	6	3
CCc1ccccc1N(C(=O)c1ccco1)C(C(=O)NC1CCCC1)c1cccnc1 (stereo not given)	2	2	-2	1	-18
O=C(N/N=C/c1cc2c3c(c1O)CCCN3CCC2)c1ccccc1O	.	.	55*	.	.
CC(=O)c1ccc(-c2ccc(C(=O)Nc3nc(-c4ccccn4)cs3)o2)cc1	.	.	.	-10	26
CCCCCCCCNC(C)C(O)c1ccc(SC(C)C)cc1 (stereo not given)	5	5	0	117*	102*
COc1ccc(-c2nnc(NC(=O)c3ccc4c(c3)OCCO4)o2)cc1	11	-1	-2	-1	37
SMILES	PP1 inh	PP5 primary	SKKanGAS inh	Beta apoptosis	CSC inhib
CCOC(=O)C1=C(CC)Nc2ccccc2N=C1NC(=O)Nc1ccc(Cl)c(Cl)c1	10	4	93*	63	-3
CCOC(=O)C1(CCCc2ccccc2)CCN(Cc2cn(CC)nc2C)CC1	-2	0	-32	7	39
COc1ccc2c(c1)c(CC(=O)Nc1nnc(C3CC3)s1)c(C)n2C(=O)c1ccc(Cl)cc1	15*	2	10	15	.
CCOc1ccc(-n2c(-c3ccc(OC)cc3)c[n+]3c2CCCCC3)cc1	-2	2	-5	97*	34
COC/C=C/C1=CC2=CC(=O)C(C)(OC(=O)c3cnc4ccccc4n3)C(=O)C2=CN1c1ccc(CO)cc1 (stereo not given)	20*	-2	4	5	-4
O=C(COC(=O)/C=C/c1cccc(Br)c1)Nc1cccc(S(=O)(=O)NC2=NCCC2)c1	1	4	.	.	.
COc1ccccc1C(=O)Nc1nc2ccccc2[nH]1	0	3	90*	93*	95*
Cc1cccc(C)c1OCC(O)Cn1c2ccccc2c2ccccc21 (stereo not given)	-2	5	88*	5	46
COc1ccc(-c2csc(NC(=O)c3ccccc3NS(=O)(=O)c3ccc(C)cc3)n2)cc1	13	4	54*	44	7
O=c1[nH]c(=O)n([C@H]2C[C@H](O)[C@@H](CO)O2)cc1F	0	3	92*	40	71
Cc1ccc(C)c(CN2C(=O)C3CCCN3c3ccc(C#N)cc32)c1 (stereo not given)	6	3	-5	.	-10
Cc1ccc(NC(=O)CNCc2ccccc2Cl)cc1S(=O)(=O)N(C)C	-1	3	1	6	-5
CCN(CC)S(=O)(=O)c1ccc(Oc2ccccc2OC)cc1	-5	0	3	-1	-8
Cc1noc(C)c1S(=O)(=O)N(CCc1ccccc1)Cc1ccccc1	2	0	54*	-7	14
COc1ccccc1N1CCN(C(=O)CCc2nnc3ccc(N4CCC(C)CC4)nn23)CC1	-2	0	8	1	-14
CCOC(=O)c1c2ccc(OCC(=O)N/N=C/c3ccc(C)cc3)cc2n2ccccc12	-2	0	2	62	114*
Cc1cc(C)c(C2=CC(c3ccccc3)n3ncnc3N2)cc1C (stereo not given)	2	5	13	-4	-6
Cc1ccc(C(=O)N2CCOCC2)cc1S(=O)(=O)N1CCOCC1	-3	1	51*	.	-6
Cc1sc2ncnc(N3CCC(C(=O)Nc4ccc(Cl)cc4Cl)CC3)c2c1C	3	3	50*	-3	-3
Cc1nn(-c2cccc(C(F)(F)F)c2)c(=O)c2noc(C)c12	-4	1	8	.	-6
COc1cc(Br)cc(/C=C/c2ccc3cccc(O)c3n2)c1OC	13	2	93*	16	52
COC(=O)CCS(=O)(=O)c1nc(-c2ccccc2)cc(C(F)(F)F)n1	-2	0	7	28	.
Cc1cc2nc3c(=O)[nH]c(=S)[nH]c3nc2cc1NC(=O)C(F)(F)F	1	-2	18	0	-2
CCC(=O)Nc1ccc(NC(=S)NC(=O)/C=C/c2ccco2)cc1	-7	1	2	-13	-6
Cc1ccc(C(=O)Nc2nc3ccccc3n2CCN2CCCC2)cc1	-4	2	18	10	0
c1ccc(-c2noc(-c3ccc4c(c3)OCO4)n2)nc1	-2	-1	76*	74	95*
CN(C)/C=N/c1nc(-c2ccc3ccccc3c2)cs1	-1	5	-13	1	5

Compound activity from PubChem.
